The results in this text go back to PubChem BioAssay (NCATS).

Assay [1] can be described thus: Quantitative High-Throughput drug screen in 47 multiple myeloma cell lines against the NCATS MIPE library collection: JIM1_ECACC cell viability assay (AID 1918964). Summed up: (§1)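 Inhibition of cell viability is measured here. Each line was plated at 500 cells per well, treated with MIPE 4.0 drugs, kept 48 hours at 37C, then assayed for ATP content by CellTiter-Glo luminescence.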

Assay [2] can be described thus: Quantitative High-Throughput drug screen in 47 multiple myeloma cell lines against the NCATS MIPE library collection: JJN3_DSMZ cell viability assay (AID 1918966; note: nearly all actives have a fitted effect of over 50% in size). The method, boiled down: as §1
A short description of assay [3]: Quantitative High-Throughput drug screen in 47 multiple myeloma cell lines against the NCATS MIPE library collection: H1112_PLB cell viability assay (AID 1918967; note: nearly all actives have a fitted effect of over 30% in size). The method, boiled down: as §1
The nature of assay [4]: Quantitative High-Throughput drug screen in 47 multiple myeloma cell lines against the NCATS MIPE library collection: JIM3_ECACC cell viability assay (AID 1918963; note: nearly all actives have a fitted effect of over 35% in size). Summed up: as §1
Assay [5] in a line: Quantitative High-Throughput drug screen in 47 multiple myeloma cell lines against the NCATS MIPE library collection: INA6_PLB cell viability assay (AID 1918965; note: nearly all actives have a fitted effect of over 55% in size). The method, boiled down:
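qHTS of the MIPE 4.0 collection: 500 myeloma cells/well, 48 h drug exposure at 37C in 5% CO2, then CellTiter-Glo for 5 min at room temperature before luminescence reading.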

Assay [6] can be described thus: Quantitative High-Throughput drug screen in 47 multiple myeloma cell lines against the NCATS MIPE library collection: Karpas25_ECACC cell viability assay (AID 1918968; note: nearly all actives have a fitted effect of over 35% in size). Summed up:
as §1

The nature of assay [7]: Quantitative High-Throughput drug screen in 47 multiple myeloma cell lines against the NCATS MIPE library collection: KMS27_JCRB cell viability assay (AID 1918970). Note: nearly all actives have a fitted effect of over 30% in size. Summed up:
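KMS27_JCRB myeloma cells, 500 per well, exposed 48 h at 37 C, 5% CO2 to MIPE 4.0 compounds. Viability from ATP by CellTiter-Glo luminescence, normalized to DMSO (100%) and medium-only (0%) wells.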

Structures are written as SMILES. Records with an inconclusive call do not appear. Activity calls are given as the source filed them. Calls come from the whole dose curve; as a rule, active = well fitted curve in the direction sought with a large enough effect; inconclusive = small, poorly fitted or top-dose-only effect, or another doubt; inactive = no such curve, though single readings can be large; an effect the other way counts as inactive or inconclusive.
Potency is the fitted concentration of half-maximal effect.

In the case of `Cc1oncc1C(=O)Nc1ccc(C(F)(F)F)cc1`, the Potency entry in assay [1] and in assay [2] was “inactive” throughout. For the same compound, the Potency in assay [3] was 14.8 µM (active).

Take `NC(N)=NC(=O)c1nc(Cl)c(N)nc1N`: the Potency result in assay [4] was “inactive”. In addition, the Potency in assay [3] was 8.33 µM (active).

With `CS(=O)(=O)Oc1ccc2c(NC(N)=O)c(C(=O)c3ccc(Cl)cc3Cl)oc2c1`, the Potency in assay [5] is 5.26 µM (active); in assay [3], 18.7 µM (active); in assay [6], 4.69 µM (active).

As for `O=C(Nc1ccc(F)c(C(F)(F)F)c1)Nc1nnc(-c2ccncc2)s1`, the Potency in assay [5] is 2.35 µM (active).

Take `CNCc1ccc(-c2[nH]c3cc(F)cc4c3c2CCNC4=O)cc1`: the Potency in assay [5] was 23.5 µM (active). Also, the Potency entry in assay [2], in assay [3] and in assay [6] was “inactive” throughout.

Take `Cc1ccccc1C(C(=O)NC1CCCC1)N(C(=O)Cn1cnc2ccccc21)c1cccc(F)c1` (configuration not stated): the Potency in assay [5] and in assay [6] was 20.9 µM (active) each time. Moreover, the Potency entry in assay [7] is “inactive”.

For `CC1(C)SCCN(S(=O)(=O)c2ccc(OCC#CCO)cc2)[C@@H]1C(=O)NO`, the Potency entry in assay [4], in assay [2], in assay [3] and in assay [7] was “inactive” in each case.

Turning to `COc1ccc(CC2=NN3C([C@@H](CCc4ccccc4)[C@@H](C)O)=NC(C)C3C(=O)N2)cc1OC` (some centres not stated), the Potency result in assay [2], in assay [3], in assay [6] and in assay [7] was “inactive” each time.

As for `NC(=O)c1ccc(-c2nc(-c3ccc4c(c3)OCCO4)c(-c3ccccn3)[nH]2)cc1`, the Potency result in assay [4] and in assay [3] was “inactive” each time.

On to `CCOc1ccn(-c2ccc(F)cc2)c(=O)c1C(=O)Nc1ccc(Oc2ccnc(N)c2Cl)c(F)c1`, for which the Potency result in assay [4] is “inactive”. In addition, the Potency in assay [3] was 13.2 µM (active); in assay [6], 2.35 µM (active).

For `CCCS(=O)(=O)Nc1ccc(F)c(C(=O)c2c[nH]c3ncc(Cl)cc23)c1F`, the Potency in assay [4] is 16.6 µM (active); in assay [3], 20.9 µM (active); in assay [6], 14.8 µM (active).

In the case of `Cn1c(=O)c(F)c(Nc2ccc(I)cc2F)c2c(=O)n(C[C@@H](O)CO)cnc21`, the Potency in assay [4] was 3.32 µM (active); in assay [6], 13.2 µM (active).

As to `Cc1ccc(-n2nc(C(C)(C)C)cc2NC(=O)Nc2ccc(OCCN3CCOCC3)c3ccccc23)cc1`, the Potency is 18.7 µM (active) in assay [4], 1.18 µM (active) in assay [3] and 1.05 µM (active) in assay [6].

As to `C[C@]12CC[C@H](O)CC1=CC[C@@H]1[C@H]2CC[C@]2(C)C(c3cccnc3)=CC[C@H]12`, the Potency entry in assay [4], in assay [3] and in assay [7] was “inactive” each time.

Consider `CC(C)(Sc1ccc(CCN(CCCCC2CCCCC2)C(=O)NC2CCCCC2)cc1)C(=O)O`, for which the Potency entry in assay [4], in assay [3], in assay [6] and in assay [7] was “inactive” each time. Besides, the Potency in assay [2] is 18.7 µM (active).

Turning to `C[C@@H]1CN(Cc2ccc(F)cc2)[C@@H](C)CN1C(=O)c1cc2c(C(=O)C(=O)N(C)C)cn(C)c2cc1Cl`, the Potency in assay [4] was 13.2 µM (active); in assay [3], 13.2 µM (active); in assay [6] it was 9.35 µM (active); in assay [7], 14.8 µM (active).

For the compound `COc1ccc(CCN2CCN(CCCc3ccccc3)CC2)cc1OC`, the Potency entry in assay [4] and in assay [3] was “inactive” each time.

As for `O=C(c1cc(Cc2n[nH]c(=O)c3ccccc23)ccc1F)N1CCN(C(=O)C2CC2)CC1`, the Potency result in assay [1] is “inactive”.

For `CCOc1ccc(Cc2cc([C@@H]3O[C@H](CO)[C@@H](O)[C@H](O)[C@@H]3O)ccc2Cl)cc1`, the Potency was 20.9 µM (active) in assay [4] and 18.7 µM (active) in assay [6]. The Potency entry in assay [5] and in assay [2] was “inactive” each time.

On to `CN(C)c1ccc(C2Nc3ccc4ccccc4c3C3=C2C(=O)CC(C)(C)C3)cc1Br` (configuration not stated), for which the Potency in assay [1] was 0.0019 µM (active); in assay [2], 11.8 µM (active); in assay [3], 5.26 µM (active); in assay [6] it was 5.9 µM (active).

For the compound `CCN(CC)CCCC(C)Nc1nc(C)cc(Nc2ccc3nc(C)cc(N)c3c2)n1` (configuration not stated), the Potency entry in assay [4] and in assay [3] was “inactive” each time. The Potency in assay [5] and in assay [7] was 10.5 µM (active) each time.

For `Cc1cc2c(F)c(Oc3ncnn4cc(OC[C@@H](C)O)c(C)c34)ccc2[nH]1`, the Potency entry in assay [1] was “inactive”.

Regarding `CCc1cc(Nc2nccc(-c3c(-c4ccc(OC)c(C(=O)Nc5c(F)cccc5F)c4)nc4ccccn34)n2)c(OC)cc1N1CCC(N2CCN(S(C)(=O)=O)CC2)CC1`, the Potency was 18.7 µM (active) in assay [4], 2.96 µM (active) in assay [5], 10.5 µM (active) in assay [3] and 7.43 µM (active) in assay [6].

Take `Cc1cnc(Nc2ccc(OCCN3CCCC3)cc2)nc1Nc1cccc(S(=O)(=O)NC(C)(C)C)c1`: the Potency entry in assay [4] and in assay [3] was “inactive” in each case. Further, in assay [2], the Potency is 0.296 µM (active).

As to `C[C@H](NC(=O)Cc1cc(F)cc(F)c1)C(=O)N[C@@H]1C(=O)N(C)c2ccccc2-c2ccccc21`, the values for the Potency in assay [4], in assay [3] and in assay [6] were 18.7 µM (active), 5.9 µM (active) and 5.26 µM (active), respectively.

As to `COc1ccc(-c2ccc3c(N4CCOC[C@H]4C)nc(N4CCOC[C@H]4C)nc3n2)cc1CO`, the Potency in assay [5] is 0.0372 µM (active); in assay [2], 0.0132 µM (active); in assay [6] it was 0.0166 µM (active).

As for `CCC(=O)N[C@H]1CC[C@H](C(=O)N(C)c2ccc(-c3nc4ccccc4o3)cc2)C1`, the Potency was 8.33 µM (active) in assay [4], 11.8 µM (active) in assay [3], 7.43 µM (active) in assay [6] and 20.9 µM (active) in assay [7].
